Measurements published in the supplement of paper PMC6555819.

Legend:
Test in all cases: PBM binding z-score (relative to random genomic background probes); higher = stronger binding; sequences stand for … in GC…GCGATTGACAGCGTAGAATGAAGG
[1] = tested on: RARb homodimer (NR concentration 270 nM)
Procedure, shortened: (§1)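 Regression normalization was applied to scanned fluorescence from custom Agilent 4×180K protein-binding microarrays. Before scanning, arrays were incubated 1 h with ligand-free nuclear receptor dimers, and binding was detected with antibodies against each partner (one per run). Binding z-scores use the random background probes as reference.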

[2] = tested on: RARg:RXRa (NR concentration 270 nM, RXRa partner concentration 90 nM)
Procedure, shortened: as §1

[3] = tested on: RARg homodimer (NR concentration 270 nM)
Procedure, shortened: as §1

[4] = tested on: RXRa DBDmut IVT, anti-RXR (DBD mutation: RXRa K156A/R161A, NR concentration 90 nM)
Procedure, shortened: as §1

[5] = tested on: RXRa homodimer (NR concentration 180 nM)
Procedure, shortened: as §1

[6] = tested on: THRa:RXRa (NR concentration 90 nM, RXRa partner concentration 90 nM)
Procedure, shortened: as §1

[7] = tested on: THRa homodimer (NR concentration 90 nM)
Procedure, shortened: as §1

[8] = tested on: VDR homodimer (NR concentration 270 nM)
Procedure, shortened: as §1

Row | Sequence | PBM binding z-score [1] | PBM binding z-score [2] | PBM binding z-score [3] | PBM binding z-score [4] | PBM binding z-score [5] | PBM binding z-score [6] | PBM binding z-score [7] | PBM binding z-score [8]
1 | CAAACTAGGTCACGAAATGTCAAAGTCGAATGAC | 3.6 | 4.86 | 5.58 | 2.02 | 3.79 | 3.51 | 1.5 | 1.1
2 | TCGAGTAGGTTAGGGTCATTCAGAATGGCGTCGA | 3.05 | 3.8 | 2.8 | 2.11 | 4.66 | 3.83 | 2.62 | 3.97
3 | GCTTGTAGATCAAGGTTAAGAGAGACTAAGCTAA | 0.148 | 0.263 | 0.22 | -0.00641 | 0.438 | 1.2 | -0.0888 | -0.335
4 | CAAACTAGGTCTAAGGTCAAAGTCGAGCCAACCA | 4.24 | 4.86 | 4.08 | 2.51 | 5.24 | 4.1 | 4.5 | 3.63
5 | GTTTACGGGTCAAAGGTTATAGCATGAATAGAAT | 3.41 | 6.91 | 5.26 | 2.06 | 9.23 | 3.94 | 0.0413 | 1.99
6 | ACTAGCAGGCCAAGTTTGGGGCACTCAAACAAAG | 0.455 | 0.443 | 0.463 | -0.0962 | -0.356 | 0.348 | -0.409 | -0.166
7 | TCATATCGGTAAAGGTGAAAGTCGAACGATATGA | 1.32 | 1.5 | 1.16 | 0.447 | 1.95 | 1.19 | -0.551 | -0.566
